Compound activity as filed in PubChem BioAssay.
Hits are enriched below; roughly 9.2% of the tested compounds scored in any of these assays.
ELG1 genotox: qHTS screen for small molecules that induce genotoxicity in human embryonic kidney (HEK293T) cells expressing luciferase-tagged ELG1. HEK293T ELG1-luciferase reporter, luminescence, 16 h. Potency, µM (series often up to 46 µM), for inactives: at the top dose activity change, positive = activation, most hits filed as activators. hit rate 1.3% among 330,000; note: % of control where 0% means no effect; nearly all actives have a fitted effect of over 60% in size
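Screening used a luciferase reporter fused to human ELG1 in HEK293T cells. Luminescence was read on a CCD plate imager after 16 hr exposure and 30 min ONE-Glo incubation.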
SMN2 splice enh: qHTS Assay for Enhancers of SMN2 Splice Variant Expression. hit rate 2.8% among 210,000. AID 1458, 2008. Potency, µM (titrated, usually from 46.1 µM), inactives show at the top dose activity change, positive = activation, usual class: activators. HEK293 SMN2-luciferase splicing reporter, luminescence, 30-36 h; note: % of control where 0% means no effect; nearly all actives have a fitted effect of over 55% in size
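HEK293 cells carry an SMN2 […]–luciferase reporter in which exon 7 inclusion puts luciferase in frame. Cells were plated 10-12 h before compound addition, then incubated 30-36 h at 37C. ONE-Glo luminescence was read; sodium butyrate at 4.5 mM final served as control.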
ELG1 repair inh: qHTS screen for small molecules that inhibit ELG1-dependent DNA repair in human embryonic kidney (HEK293T) cells expressing luciferase-tagged ELG1; HEK293T ELG1-luciferase reporter, luminescence, 16 h; DNA damage induced by 5-fluorouridine; Potency, µM (highest dose often 46.1 µM), for inactives: at the highest dose activity change, negative = inhibition, most hits filed as inhibitors; hit rate 2.3% among 330,000; note: % is set by controls: 0 for no effect and ±100 for the full control effect; nearly all actives have a fitted effect of over 55% in size
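Step one: seed 2,000 cells per well. Step two: pin-transfer compound or DMSO alongside 5-fluorouridine. Step three: incubate 16 hr, 37 °C, 5% CO2. Step four: add ONE-Glo, wait 30 min, read luminescence.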
FLuc modulator: qHTS profiling assay for firefly luciferase inhibitor/activator using purifed enzyme and Km concentrations of substrates (counterscreen for miR-21 project). Luciferin 4-monooxygenase (Photinus pyralis), P08659. purified FLuc, Km substrates, luminescence inhibition. Potency, µM (top dose mostly 57.5 µM), for inactives: at the highest dose activity change, negative = inhibition, actives largely listed as inhibitors. hit rate 6.9% among 360,000. AID 588342, 2011;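 note: plate controls were vehicle for no effect and reference inhibitor for full effect; nearly all actives have a fitted effect of over 55% in size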
Target sequence (P08659 whole entry, looked up): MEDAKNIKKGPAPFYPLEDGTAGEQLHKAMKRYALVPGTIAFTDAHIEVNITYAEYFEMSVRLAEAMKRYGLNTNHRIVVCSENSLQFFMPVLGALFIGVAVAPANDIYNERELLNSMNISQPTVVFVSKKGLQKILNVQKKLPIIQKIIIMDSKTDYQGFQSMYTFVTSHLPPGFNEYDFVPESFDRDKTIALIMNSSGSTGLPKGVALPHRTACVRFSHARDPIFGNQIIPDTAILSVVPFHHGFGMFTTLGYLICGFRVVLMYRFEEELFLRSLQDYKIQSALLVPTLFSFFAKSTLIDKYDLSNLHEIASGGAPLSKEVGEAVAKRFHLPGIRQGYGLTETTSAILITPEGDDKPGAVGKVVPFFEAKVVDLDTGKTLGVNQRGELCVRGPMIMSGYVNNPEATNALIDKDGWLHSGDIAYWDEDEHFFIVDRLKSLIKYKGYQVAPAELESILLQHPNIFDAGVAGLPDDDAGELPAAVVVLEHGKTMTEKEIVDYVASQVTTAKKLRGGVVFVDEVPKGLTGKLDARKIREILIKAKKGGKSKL
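Purified P. pyralis luciferase, 10 nM final, with Km-level 10 uM D-luciferin and 10 uM ATP in 50 mM Tris acetate pH 7.5, 10 mM Mg acetate, 0.01% Tween-20, 0.05% BSA; 6-point qHTS titration about 60 µM downward; luminescence read.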
NPC1 promoter act: qHTS Assay for NPC1 Promoter Activators; Huh7 NPC1 promoter luciferase reporter, 24 h; Potency, µM (titrated, usually from 9.22 µM), for the others: top-dose activation, usual class: activators; hit rate 2.4% among 320,000; note: % of control where 0% means no effect; nearly all actives have a fitted effect of over 60% in size
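Stably transfected Huh7 (NPC1 promoter→luciferase), 1500 cells/well in Opti-MEM + 10% FBS, 2 h settle, then compound 24 h at 37 °C. Luminescence after 10 min with Amplite reagent.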
Rab9 prom act: qHTS Assay for Rab9 Promoter Activators | Huh7 Rab9 promoter-luciferase reporter, luminescence, 24 h | Potency, µM (highest dose often 9.22 µM), without a hit: at the top dose activation, negative = inhibition, most hits filed as activators | hit rate 2.8% among 320,000 | AID 485297, 2010; note: % of control where 0% means no effect; nearly all actives have a fitted effect of over 60% in size
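Steps: seed 1500 Huh7 Rab9-luc cells per well, rest 2 h at 37 °C; add compound in DMSO; incubate 24 h; add luciferase reagent, 10 min ambient; read luminescence.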
* hit, by the source's call; ? = inconclusive; / = no result shown; [ ] = remark or other dose. Calls come from the whole dose curve; as a rule, active = well fitted curve in the direction sought with a large enough effect; inconclusive = small, poorly fitted or top-dose-only effect, or another doubt; inactive = no such curve, though single readings can be large; an effect the other way counts as inactive or inconclusive. Potency is the fitted concentration of half-maximal effect.

SMILES	ELG1 genotox	SMN2 splice enh	ELG1 repair inh	FLuc modulator	NPC1 promoter act	Rab9 prom act
N#CC(=C1CCCC1)c1nc(-c2cc3ccccc3oc2=O)cs1	?	?	?	2.1µM*	?	3.2µM*
CCc1cccc(NC(=O)CCS(=O)(=O)c2ccc3nc(C)sc3c2)c1	/	/	/	-7%	/	/
CN(C)S(=O)(=O)N1CCc2ccc(NC(=O)c3ccc(C(F)(F)F)cc3)cc2C1	5%	/	9.2µM*	4.8µM*	-13%	-25%
COc1ccc(C(=O)Nc2cc(OC)cc3cccnc23)cc1	1%	/	11%	7.6µM*	0%	1%[1.84 µM]
Cc1ccc(S(=O)(=O)N2CCOCC2)cc1NC(=O)CNCc1ccccc1Cl	-2%	/	?	15%	-5%	-3%
CCN(C(=O)CSc1nc(-c2ccccc2)no1)c1cccc(C)c1	/	-8%	/	-2%	/	/
COC(=O)c1ccc2c(=O)n(CCO)c(=S)[nH]c2c1	-6%	15%	-1%	3%	-3%	-2%
O=C(CN1C(=O)S/C(=C\c2ccccc2)C1=O)Nc1cc([N+](=O)[O-])ccc1O	-1%	/	-3%	13µM*	3%	11%
CCOC(=O)C1=C(CBr)NC(=O)NC1C (stereo not given)	-2%	4%	-7%	-2%	-1%	2%
Nc1ccc2nn(-c3cccc4ccccc34)nc2c1	7%	-3%	?	19µM*	8%	12%
O=C(CN1CCN(c2ccccn2)CC1)Nc1ccc(F)cc1F	6%	/	18%	-6%	0%	16%
COc1ccc(/C=C2\SC(=S)N(CCCC(=O)N3CCN(C)CC3)C2=O)cc1	1%	/	3%	15µM*	-4%	-11%
COc1cccc(CSc2nc3ccccc3[nH]2)c1	?	16µM*	?	4.3µM*	3.5µM*	1µM*
CC(=O)Nc1ccc(C(=O)Nc2cc(C)on2)cc1	11%	/	?	-4%	5%	10%
Cc1ccc(C(=O)N2CCCCC2)cc1NC1=C(Cl)C(=O)N(Cc2ccccc2)C1=O	-12%	/	18µM*	/	0%	-6%
Cc1cccc(-c2noc(-c3ccc4c(c3)OCO4)n2)c1	3%	/	10%	-17%	-3%	-1%
CCc1ccccc1N1C(=O)C2C3C=CC(CC3)C2C1=O (stereo not given)	-5%	/	-11%	-3%	-2%	-11%
CCC(C)N(C(=O)CSc1nc(C)nc2ccccc12)C1CCS(=O)(=O)C1 (stereo not given)	-6%	/	-29%	-3%	1%	1%
NS(=O)(=O)c1ccc(NC(=O)Nc2cccc3ccccc23)cc1	3%	-7%[9.22 µM]	-2%	-10%	0%	-8%
O=C1N/C(=C\c2ccc(O)cc2)C(O)=C1C=NCc1ccccc1	13%	-21%	?	12µM*	-14%	-7%
COC(=O)c1ccc(/C=C/c2nc3ccccc3c(=O)[nH]2)cc1	?	/	?	0.67µM*	0.5µM*	1.1µM*
O=C(N/N=C\c1cccnc1)c1ccc(Cl)s1	?	/	?	13µM*	1%	16%
COc1ccc(NC(=O)CN(C)C(=O)c2ccccc2Sc2ncnc3sc(C)c(C)c23)cc1	-9%	/	16µM*	5%	-4%	-1%
COc1ccc(C(=O)NC2=Nc3ccccc3N=C(C)C2c2ccccc2)cc1 (stereo not given)	?	/	-20%	?	-3%	30%
COc1cccc(C(=O)Nc2cccc(SC)c2)c1	9.2µM*	?	?	9.5µM*	24%	?
SMILES	ELG1 genotox	SMN2 splice enh	ELG1 repair inh	FLuc modulator	NPC1 promoter act	Rab9 prom act
CC1=C(CO)C(=O)OC([C@@H](C)C2CC[C@H]3C4C[C@H]5O[C@]56[C@@H](O)C=CC(=O)[C@]6(C)C4CC[C@]23C)C1 (stereo not given in full)	-22%	/	9.2µM*	-4%	-52%	-41%
NC(=O)c1sc2nc3c(cc2c1N)CCCCCC3	-1%	/	?	19µM*	2.5µM*	?
COc1ccc(NC(=O)c2sc3nc(N4CCOCC4)c4c(c3c2N)CC(C)(C)OC4)c(OC)c1	4%	/	?	0%	-6%	-8%
Nc1cccc(-c2nc3ccc(C(=O)c4ccccc4)cc3[nH]2)c1	?	/	?	0.76µM*	18%	24%
CC(C)(C)OC(=O)C[C@H]1C/C=C\C[C@@H](CC(=O)N[C@@H](CO)Cc2ccccc2)C(=O)NC[C@@H](c2ccccc2)OC1=O	0%	/	?	/	/	/
COc1ccc(S(=O)(=O)N2CCC(c3nnnn3-c3ccccc3)CC2)cc1OC	/	5%	/	-10%	/	/
Cc1cc(NC(=O)c2nn(C)c(C)c2[N+](=O)[O-])no1	2%	-21%	2%	5%	-5%	0%
C/C(=N\NC(=O)C1(C)CC1(Br)Br)c1ccc(NC(=O)C2CCC2)cc1 (stereo not given)	-4%	-14%	6.5µM*	3%	-4%	1%
COC(=O)C1CCCCN1C(=O)c1cc(COc2cccc3cccnc23)on1 (stereo not given)	-6%	/	-4%	0%	-4%	-1%
Cc1ccc(CNC(=O)COC(=O)c2cncc(Br)c2)cc1	0%	14%	-1%	3%	-4%	0%
CCC(=O)Nc1sc(C(=O)Nc2ccccc2F)c(C)c1C(=O)OC	-1%	/	4%	7.6µM*	0%	0%
O=C(NC(=S)Nc1ccccc1N1CCOCC1)c1sc2ccccc2c1Cl	-2%	-35%	15%	4%	-1%	-5%
CCOC(=O)/C(C#N)=C/C=C1/C=CC=CN1C	16%	/	?	?	23%	?
O=S(=O)(Cc1cc(-c2ccccc2)no1)c1ccccc1	?	?	?	27µM*	?	?
CC(C)c1cc(-c2nc(-c3ccc(Cl)cc3)no2)n[nH]1	/	/	/	9.5µM*	/	/
Clc1ccccc1CSc1ncn(-c2ccccc2)n1	?	22µM*	?	7.6µM*	3.5µM*	?
c1ccc2[nH]c(SCC3CCCCO3)nc2c1 (stereo not given)	?	188%	?	19µM*	1.8µM*	1.4µM*
O=C(Nc1ccc(S(=O)(=O)N2CCCCC2)cc1)c1ccccc1F	-9%	/	0%	5%	-8%	-4%
O=C(CN1CCN(S(=O)(=O)c2ccc(Cl)c(Cl)c2)CC1)N1CCCC1	3%	/	25%	8%	-1%	-3%
COc1cc(C(=O)OCC(=O)N2CCCC2=O)cc(OC)c1C	1%	/	10%	/	/	/
Cc1nc2ccc(-c3nc4ccccc4[nH]3)cc2[nH]1	19%	2.8µM*	?	4.8µM*	1.4µM*	0.63µM*
COc1ccc(CCNS(=O)(=O)c2ccc(Cl)cc2)cc1OC	-8%	/	-1%	0%	-3%	-4%
